In PubChem BioAssay (NCI):
About 83,000 compounds went through this panel and 20% of them were active in at least one assay; those are over-represented in the sample as a whole.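 The test compound was applied at a single concentration to cells in 96-well plates for 48 hours, and percent growth was recorded.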 Unmarked numbers belong to inactive results. Calls of active or inactive are those of the source. Rule for the calls: active = growth percent below 10; inactive = the rest.

Each compound was assayed on HL-60(TB) leukemia (assay: NCI-60 one-dose screen, 48 h (100 = growth as untreated, 0 = no growth, -100 = all killed)). Conditions: 10 µM unless noted.
In the case of `O=C(O)/C(Br)=C/c1c[nH]c2ccc(Br)cc12`, the growth is reported as 96.9%. `CSc1nc2ncc([N+](=O)[O-])c(=O)n2[nH]1` gave a growth of 106%. With `S=c1sc2c(Cl)nc(-c3cccnc3)nc2n1-c1ccccc1` the growth was -52.5% (active). For `Cn1ccnc1C(=O)/C=C/c1ccc(CC(=O)Nc2cc(F)c(F)c(F)c2)cc1`, the growth was -31.2% (active). `COc1ncnc2c1cnn2C` was tested, and the growth was 114%. With `CC(=O)N1N=C(c2ccc(Cl)cc2)CC1c1sc(Cl)nc1Cl` (stereo not given) the growth was 89.5%. For `Cc1cc(Cl)ccc1Nc1nc(C(F)(F)F)ccc1C(=O)N/N=C/c1ccc(N(C)C)cc1`, the growth was 12.4%. In the case of `Ic1ccc(OCCCCn2ccnc2)cc1`, the growth is reported as 3.58% (active). In the case of `CC1CCCN(CCCCCOc2ccc3oc4ccccc4c(=O)c3c2)C1` (stereo not given), the growth is reported as 45.5%. With `COC(=O)c1ccc2[nH]c(O)c(C(=Nc3ccc(N(C)C(=O)CN4CCN(C)CC4)cc3)c3ccc(N)cc3)c2c1` the growth was 110%. In the case of `CCCCc1ccc(NS(=O)(=O)c2cc3c4c(c2)CCN4C(=O)CC3)cc1`, the growth is reported as -23.6% (active). With `CC1c2ccccc2N(S(=O)(=O)c2ccccc2)C1C` (stereo not given) the growth was 67.6%. With `CN1CCC(COc2cnc(-c3cccc(Cn4nc(-c5cccc(C#N)c5)ccc4=O)c3)nc2)CC1` the growth was 95.3%. `CC(=O)NC1=C(C#N)C(c2ccccc2Cl)c2c(ccc3ccccc23)O1` (stereo not given) gave a growth of 29.7%. For `CCN(CC)c1ccc(/C=C2\SC(=O)C(Nc3nnc(-c4cccnc4SCc4ccccc4)o3)C2=O)cc1` (stereo not given), the growth was 19.4%.
